# From PubChem BioAssay (NCATS)
# Records with an inconclusive call do not appear. The source made the active and inactive calls. Calls follow the shape of the full dose curve.
# Target: Atrial natriuretic peptide receptor 1 (Homo sapiens) (UniProt P16066)
# Assay: Natriuretic polypeptide receptor (hNpr1) antagonism - Pilot CMLD screen (AID 1347052)
# Conditions: HEK293 hNpr1 GloSensor cGMP luminescence, ANP-stimulated; series mostly up to 9.22 µM
# Protocol: In order to identify small molecular compounds that inhibit the hNpr1 receptor we developed a high-throughput assay to measure inhibition of the guanylate cyclase activity of the receptor. cGMP production was measured using a circular permutated Firefly luciferase (FLuc) enzyme functionally linked to the cGMP binding domain of human phosphodiesterase 5 (GloSensor technology pGS-40F, (Fan, F. et al. 2008). The cGMP-sensor was expressed in human embryonic kidney 293 (HEK-293) cells and FLuc activity was measured after stimulation with hNrp agonist peptide. hNrp agonists activates the receptor's associated guanylyl cyclase (GC) domain producing cGMP which then binds to the GloSensor resulting in FLuc activation, the enzymatic activity of which can be measured as bioluminescence with addition of luciferin substrate.
# This assay was initially piloted by testing with a small library of specialty compounds.
# PROTOCOL TABLES (as described by Inglese J, Shamu CE and Guy RK. 2007)
# SEQUENCE No. (e.g., 1, 2, 3, etc.); […] (e.g., Cells, Incubation, Reagent, etc.); VALUE and DESCRIPTION.
# 1. Cells. Seed 1500 HEK293 cGMP-sensor cells expressing hNpr1 per well in 4uL into Greiner 1536-well white/solid bottom high base, tissue culture-treated plates.
# 2. Incubation. Incubate plated cells at 37C in 5% CO2, 95% RH overnight.
# 3. Reagent. Add 1uL per well GloSensor reagent from Promega (2% final concentration) or CO2 independent media vehicle control to respective columns of Greiner 1536-well plates.
# 4. Incubation. Incubate plated cells at room temperature for 2 h, protect from light.
# 5. Compounds. Library compounds and A-71915 control added at 23 nL per well, transferred by Pin Tool.
# 6. Incubation. Incubate plated cells for 30 min. at room temperature, protect from light.
# 7. Detector. GloSensor baseline pre-read luminescence measured using CCD-based camera (Viewlux).
# 8. Compound. Add 1uL of hNppA peptide to 0.1 nM final concentration to stimulate hNpr1 or CO2 independent media as vehicle control.
# 9. Incubation. Incubate treated cells at room temperature for 20 min., protect from light.
# 10. Detector. GloSensor post-hNppA luminescence measured using CCD-based camera (Viewlux).
# NOTES (numbers refer to Sequence numbers above)
# 1. HEK293 cells expressing hNpr1 and GIP/pGS-40F grown to 85-95% confluence (48-72 h) in T175 culture flasks (CO2 independent media supplemented with 10% FBS, 1% Pen/Strep antibiotics and 1 ug/mL puromycin). Trypsinize and harvest cells from T175 culture flasks and filter through 40 um cell strainer. Cells counted with Invitrogen Countess (30,000,000 - 50,000,000 cells/flask). Cells diluted to a final concentration of 375 cells/uL in CO2 independent media and a Millipore multidrop used to dispense 1500 cells per well (4uL/well) into 13 1536-well Greiner White/Solid bottom, high base tissue-culture treated (TC) plates and one Aurora 1536-well Black/Clear bottom, low base, TC plate (for visual inspection of cell health throughout the duration of the assay).
# 2. Cells incubated overnight at ambient temperature, 24 h. at 37C in 95% RH incubator protected from light, covered with metal lid with gas-exchange holes.
# 3. Prepare GloSensor Reagent (Promega): Reconstitute GloSensor luciferase substrate by adding 8.2mL Hepes buffer to 250mg substrate, mix well, protect from light and stored at -80C. Prepare a fresh 12% GloSensor solution in CO2 independent supplemented plating media (see above). Mix well and store at ambient temperature, protected from light. 1uL 12% GloSensor Luciferase Reagent added (2% final concentration) to respective columns of 13 x 1536-well Greiner plate with BioRaptr, 1uL CO2 independent plating media added to respective columns as vehicle control with BioRaptr.
# 4. Cells incubated for 2 h. at ambient temperature, protected from light with metal lid with gas-exchange holes.
# 5. A-71915 stock solution prepared (10 mM in DMSO). […]
# Atrial natriuretic peptide receptor 1 (Homo sapiens), sequence (P16066 whole entry, looked up): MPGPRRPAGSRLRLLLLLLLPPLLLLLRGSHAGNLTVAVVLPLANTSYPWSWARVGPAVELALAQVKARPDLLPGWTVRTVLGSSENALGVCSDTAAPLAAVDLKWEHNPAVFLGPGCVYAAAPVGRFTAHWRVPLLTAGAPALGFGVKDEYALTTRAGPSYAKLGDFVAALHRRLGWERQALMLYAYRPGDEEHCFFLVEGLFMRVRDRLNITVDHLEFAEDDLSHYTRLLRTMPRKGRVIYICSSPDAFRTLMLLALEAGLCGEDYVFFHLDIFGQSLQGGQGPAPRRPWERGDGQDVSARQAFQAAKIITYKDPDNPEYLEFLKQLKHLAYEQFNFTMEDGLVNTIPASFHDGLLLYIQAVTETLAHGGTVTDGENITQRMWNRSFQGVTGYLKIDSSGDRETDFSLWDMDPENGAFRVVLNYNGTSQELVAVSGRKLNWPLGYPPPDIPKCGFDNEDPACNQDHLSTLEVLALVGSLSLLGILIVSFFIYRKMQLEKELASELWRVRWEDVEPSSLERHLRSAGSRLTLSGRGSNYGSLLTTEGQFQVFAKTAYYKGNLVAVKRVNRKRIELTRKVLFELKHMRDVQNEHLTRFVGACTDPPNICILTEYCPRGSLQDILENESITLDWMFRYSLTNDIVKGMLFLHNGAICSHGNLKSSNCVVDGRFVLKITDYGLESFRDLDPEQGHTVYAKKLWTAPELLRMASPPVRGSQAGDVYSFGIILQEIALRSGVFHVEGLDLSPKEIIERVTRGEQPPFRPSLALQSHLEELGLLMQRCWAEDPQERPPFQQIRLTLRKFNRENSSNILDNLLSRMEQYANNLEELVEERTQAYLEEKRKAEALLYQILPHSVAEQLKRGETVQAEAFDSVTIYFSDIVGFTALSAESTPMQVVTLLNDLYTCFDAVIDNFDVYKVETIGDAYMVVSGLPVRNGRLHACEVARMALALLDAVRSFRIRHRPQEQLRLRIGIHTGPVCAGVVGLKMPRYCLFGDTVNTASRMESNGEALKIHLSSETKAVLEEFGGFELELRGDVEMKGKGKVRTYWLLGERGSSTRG
row,SMILES,outcome
1,COC(=O)C12CC3=CCC4C(=O)N(c5ccccc5)C(=O)C4C3Cc3ccccc3[C@H]1CNC2=O (some centres not stated),inactive
2,CC(=O)[C@]12C[C@]3(C)CCCN(C(=O)N[C@@H]1c1ccccc1)C32 (some centres not stated),inactive
3,COC(=O)[C@@]1(C=C2c3ccccc3[C@@H](OC)[C@@H]2C)[C@@H]2Oc3ccccc3[C@@H]21,inactive
4,COC(=O)C1=C2CCO[C@@H]2[C@H]2[C@@H](C)[C@H](OC)c3ccccc3[C@H]12,inactive
5,COC(=O)C1=C2CCCO[C@H]2[C@@H]2[C@@H](C)[C@H](OC)c3ccccc3[C@@H]12,inactive
6,COC(=O)[C@@]1(C=C2c3ccc(F)cc3[C@@H](OC)[C@@H]2C)[C@@H]2c3ccccc3O[C@@H]21,inactive
7,COC(=O)[C@@]1(C=C[C@@H](C)[C@H](OC)c2ccccc2Br)[C@@H]2Oc3ccccc3[C@@H]21,inactive
8,CCOC(=O)[C@]12C[C@]3(C)CCCN(C(=O)N[C@@H]1c1ccccc1)[C@@H]32,inactive
9,CCOC(=O)[C@@]12[C@@H]3[C@@H](CCN3C(=O)N[C@H]1c1ccccc1)C2(C)C,inactive
10,COC(=O)C1C2CC(C)C(c3ccccc32)N1C(=O)C(F)(F)F (configuration not stated),inactive
11,CC(=O)[C@]12C[C@@H]3CCN(C(=O)N[C@@H]1c1ccccc1)[C@@]32C,inactive
12,COC(=O)[C@]12C[C@@H]3CCN(C(=O)N[C@@H]1c1ccccc1)[C@@]32C,inactive
13,CCOC(=O)[C@]12C[C@]3(C)CCN(C(=O)N[C@@H]1c1ccccc1)[C@@H]32,inactive
14,CCC[C@]12CCN3C(=O)N[C@@H](c4ccccc4)[C@](C(=O)OCC)(C1)[C@H]32,inactive
15,CCOC(=O)[C@]12C[C@@H]3OCCN(C(=O)N[C@@H]1c1ccccc1)[C@@H]32,inactive
16,CC(=O)[C@@]12C3[C@@H](CCN3C(=O)N[C@H]1c1ccccc1)[C@H]2c1ccccc1 (some centres not stated),inactive

row,SMILES,outcome
1,CCOC(=O)[C@]12C[C@@H]3CCN(C(=O)N(C(C)=O)[C@@H]1c1ccccc1)[C@@H]32,inactive
2,CO[C@@H]1c2ccccc2[C@H]2C(C(=O)O)c3c(n(C)c4ccccc34)[C@H]2[C@H]1C (some centres not stated),inactive
3,COC(=O)C1=NN=C(C(=O)OC)[C@@]2(C)c3ccccc3NC12 (some centres not stated),inactive
4,COC(=O)[C@@H]1[C@@H](c2ccccc2)[C@H]2C(=O)c3c(OC)cc(OC)cc3O[C@@]12c1ccc(OC)cc1,inactive
5,COC(=O)C1=C[C@H]([C@@H](C)[C@H](OC)c2ccccc2Br)[C@H]2[C@H]1c1ccccc1N2C,inactive
6,C=C1[C@@H]2CCN3C(=O)N[C@@H](c4ccccc4)[C@@]1(C(=O)OCC)C23 (some centres not stated),inactive
7,COC(=O)C1c2c(n(C)c3ccccc23)[C@H]2[C@@H](C)[C@H](OC)c3ccccc3[C@@H]12 (some centres not stated),inactive
8,CC(=O)[C@]12[C@H](c3ccccc3)[C@@H]3CCN(C(=O)N[C@H]1c1ccccc1)[C@@]32C,inactive
9,CC(=O)[C@]12C[C@@H]3CCCN(C(=O)N[C@@H]1c1ccccc1)[C@@H]32,inactive
10,CCOC(=O)[C@@]12C3[C@@H](CCN3C(=O)N[C@@H]1c1ccccc1)[C@@H]2C (some centres not stated),inactive
11,COC(=O)C1(C)C2CC(C)C(c3ccccc32)N1C(=O)C(F)(F)F (configuration not stated),inactive
12,CCOC(=O)[C@]12C[C@]3(OC)CCN(C(=O)N[C@@H]1c1ccccc1)[C@@H]32,inactive
13,COC(=O)[C@@]1(C=C2c3ccc(F)cc3[C@@H](OC)[C@@H]2C)[C@@H]2Oc3ccccc3[C@@H]21,inactive
14,C=C(C)C(=O)CP(=O)(OCC)OCC,inactive
15,COC(=O)[C@@]12Cc3ccccc3[C@H]1C[C@H](C)[C@@H](C)N2C(=O)C(F)(F)F,inactive
16,COC(=O)C1=C2CCO[C@H]2[C@@H]2[C@@H](C)[C@H](OC)c3ccccc3[C@@H]12,inactive
